The list is not random: actives were taken first. Their share in the collection is about 1.2%.
USP10 block = inhibitors of human USP10 deubiquitinase | Ubiquitin carboxyl-terminal hydrolase 10 (Homo sapiens), Q14694 | purified USP10, Ub-rhodamine fluorescence, 60 min | inhibition, % at 20 µM | 1.1% of 47,000 active | AID 1645856, 2021
UCHL1 inh = inhibitors of human UCHL1 deubiquitinase; purified UCHL1, Ub-rhodamine cleavage fluorescence; inhibition, % at 20 µM; 0.2% of 47,000 active; Ubiquitin carboxyl-terminal hydrolase isozyme L1 (Homo sapiens), P09936
Target sequence (P09936 whole entry, looked up): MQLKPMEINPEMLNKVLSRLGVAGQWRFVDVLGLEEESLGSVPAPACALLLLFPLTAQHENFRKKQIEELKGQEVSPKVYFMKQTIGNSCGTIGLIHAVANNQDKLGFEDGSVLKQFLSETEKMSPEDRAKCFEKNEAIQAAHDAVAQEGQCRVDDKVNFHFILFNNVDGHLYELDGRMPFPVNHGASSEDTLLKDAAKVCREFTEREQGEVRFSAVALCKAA
USP7 block = inhibitors of human USP7 deubiquitinase | purified USP7, Ub-rhodamine cleavage fluorescence | AID 1645854, 2021 | Ubiquitin carboxyl-terminal hydrolase 7 (Homo sapiens), Q93009 | 0.3% of 47,000 active | inhibition, % at 20 µM
Each line names hits and unclear results; the compound was inactive in the other large screens. No stated cut-off is given here; in the data, active means inhibition above about 30%; inactive means the rest.

COc1cccc(C(=O)Oc2ccc3c(C)c(C)c(=O)oc3c2)c1	none
C=C1CCC2C(C)(CCC=C(C)C)C(OC(C)=O)CCC2(C)C1Cc1c(O)c(C)c(C)oc1=O (stereo unspecified)	USP10 block 32
COc1ccccc1OCC(=O)Nc1ccc2c(c1)CCC(=O)N2Cc1ccccc1	none
O=C(CN1CCOCC1)Nc1ccc(NC(=O)c2ccc(Cl)cc2)cc1	UCHL1 inh 69
Cc1ccc(C2/C(=C(\O)c3ccc(F)cc3)C(=O)C(=O)N2c2nc3ccc(F)cc3s2)cc1 (stereo unspecified)	none
COc1ccc(-c2cc3c(=O)n(CC(=O)Nc4ccccc4C)ccn3n2)cc1	none
COc1ccc(C2Nc3ccccc3C(=O)N2c2ccc3c(c2)OCO3)cc1O (stereo unspecified)	none
O=C(Nc1ccc2[nH]ccc2c1)C1CCN(S(=O)(=O)c2ccccc2)CC1	none
Cc1cccc(NCc2cc(=O)n3cccc(C)c3n2)c1C	none
O=C(COc1ccc(N2CC(C(=O)NCc3ccc4c(c3)OCO4)CC2=O)cc1)Nc1ccc(F)cc1 (stereo unspecified)	USP10 block 49
CC(C)CC1NC(=O)C2CC(O)CN2C1=O (stereo unspecified)	none
CC(=O)c1cccc(NC(=O)c2ccc(CN(c3ccc(C)c(C)c3)S(C)(=O)=O)cc2)c1	none
COc1cc2c(c(OCC(=O)Nc3ccc4c(c3)OCCO4)c1)C(=O)O[C@@H](C)CCCC(=O)CCCCC2	USP10 block 32
COc1ccc(Cc2nnc(Nc3ccccc3)[nH]c2=O)cc1	none
O=C(Cn1nc(-c2ccccc2)cc(NC(=O)c2ccccc2)c1=O)Nc1ccc(F)cc1	USP10 block 38 (no result: USP7 block)
O=C(c1cnc2ccccc2n1)N1CCC(S(=O)(=O)c2ccc(-c3ccco3)cc2)CC1	none
O=C(O)c1c(CNC2CCCCCC2)c2ccccc2n1Cc1ccc(F)cc1	UCHL1 inh 45
COc1ccc(CCN2CCOc3nc4c(C)cccc4cc3C2)cc1OC	none
C=C1CC[C@H]2[C@@](C)(COC(C)=O)CCC[C@]2(C)[C@H]1CC/C(C)=C/COC(C)=O	none
NS(=O)(=O)c1ccc(NC(=O)Cn2cnc3cc([N+](=O)[O-])ccc3c2=O)cc1	none
COc1cc(NC(=O)Cc2ccccc2)ccc1NC(=O)c1cc2ccccc2o1	USP10 block 34
Cn1ncc2c(=O)n(Cc3cccc(Cl)c3)cnc21	none
COc1ccc(-c2nc(SCC(=O)Oc3c(C)cccc3C)n3[nH]c(=O)cc3n2)cc1	USP10 block 46
O=C(Nc1nccn(-c2cccc(F)c2)c1=O)c1ccccn1	none
CCC(C(=O)C(C)C(O)C(C)CCc1ccc(C)c(O)c1C(=O)O)C1OC(CC)(C2CCC(O)(CC)C(C)O2)CC1C (stereo unspecified)	USP10 block 61
COc1ccc(CCN2COc3c(cc(Cl)c4cccnc34)C2)cc1OC	UCHL1 inh 31
COc1cnc(CSc2ccc(C)cc2)cc1OCC(=O)Nc1ccccc1	none
Cc1cc(Oc2ccc(F)cc2F)nc2ccccc12	none
O=C(Cn1c(-c2nc(-c3ccccc3)no2)cccc1=O)Nc1ccccc1	none
O=C(Nc1cccnc1)C1c2ccccc2C(=O)N(c2ccccc2)C12CCCCC2 (stereo unspecified)	USP10 block 31
O=C(Cn1c(-c2nc(-c3cccc(F)c3)no2)cccc1=O)NCc1ccco1	USP10 block 38
CCc1ccc(-c2cc3c(=O)n(Cc4nc(-c5ccccn5)no4)ccn3n2)cc1	none
CC(C)(C)c1ccc(Cn2nnc3c(=O)[nH]c(C4CCN(S(=O)(=O)c5ccc(S(=O)(=O)NC6CCCC6)cc5)CC4)nc32)cc1	none
CN1[C@@H](CCC(=O)N2CCC(O)CC2)CNC(=O)[C@@H]2[C@H]1CCN2Cc1ccc(C(F)(F)F)cc1	none
Cc1cccc(CCN2C(=O)CCc3c(C)nc(C4CCCNC4)nc32)c1 (stereo unspecified)	USP7 block 33
CCCn1c(=O)n(CC(=O)c2ccc(Cl)cc2)c2c(C(N)=O)nc(-c3ccco3)nc21	none
COc1ccc(-c2nc3sc4c(c3c(=O)[nH]2)CCCCCC4)c(OC)c1	none
CCCn1cnc2nc(CSc3ccccc3NC(=O)C(C)C)cc(=O)n21	none
Cc1ccc(COc2cc(C(=O)NC(C)C)c3ccccc3n2)cc1	none
Cc1ccc(Cn2nnc3c(=O)[nH]c(C4CCN(S(=O)(=O)c5ccc(S(=O)(=O)NC6CCCC6)cc5)CC4)nc32)cc1	USP10 block 34
Cc1ccc(-n2nc(C)c3c(C)cc(C(=O)NCc4cccs4)nc32)cc1	none
Cc1ncc(CO)c2c1Oc1nc(-c3cccc(Cl)c3)nc(SCC(=O)N3CCCCC3)c1C2	USP10 block 37, USP7 block 39
O=C(Nc1cccnc1)C1c2ccccc2C(=O)N(Cc2ccccc2)C12CCCC2 (stereo unspecified)	none
Cc1ccc(NC(=O)CNC(=O)c2cc3ccccc3o2)cc1	none
Cc1ccc(CNC(=O)C2CC(=O)N(c3ccc(OCC(=O)Nc4ccc(C)cc4C)cc3)C2)cc1 (stereo unspecified)	none
O=C(COc1cccc(Cl)c1)N1CCSc2ccccc21	none
COc1ccc(OC)c(CN2CCCC(C(=O)N3CCC(Cc4ccccc4)CC3)C2)c1 (stereo unspecified)	none
COc1ccc(OCC(=O)N2CCc3cc(-c4noc(C)n4)ccc32)cc1	none
CCOc1ccc(-c2nc3c(c(SCC(N)=O)n2)Cc2cc(C)ccc2O3)cc1	none
CC(C)c1ccc(NC(=O)c2ccc(C3Nc4ccccc4S(=O)(=O)N3)cc2)cc1 (stereo unspecified)	none
Cc1ccccc1NC(=O)Nc1ccccc1OCc1cc(=O)n2cccc(C)c2n1	USP10 block 40
COc1ccc(-c2onc(C)c2C)cc1S(=O)(=O)NCc1ccc(F)cc1	USP10 block 58
Cc1ccccc1OCC(=O)N1CCN(S(=O)(=O)c2ccc3c(c2)OCCCO3)CC1	none
COc1ccc(-c2onc(C)c2C)cc1S(=O)(=O)Nc1ccc(CN2CCC(C)CC2)cc1	none
CCOC(=O)c1c(NC(=O)C(C)Sc2nnc(CNC(=O)c3ccco3)n2C2CCCCC2)sc2c1CCCCC2 (stereo unspecified)	none
COc1ccc(C2/C(=C(\O)c3ccccc3)C(=O)C(=O)N2c2nc3ccc(F)cc3s2)cc1 (stereo unspecified)	USP10 block 41
c1coc(-c2nc3ccccc3c3nnc(SCc4ccc5nonc5c4)n23)c1	none
CCCOc1ccccc1C1C2=C(CC(C)(C)CC2=O)Nc2ccccc2N1C(=O)c1ccccc1 (stereo unspecified)	none
O=C(COc1ccc(N2CC(C(=O)NCc3ccccc3)CC2=O)cc1)Nc1ccc(F)cc1 (stereo unspecified)	none
O=C(COC(=O)C(Cc1c[nH]c2ccccc12)NC(=O)c1ccccc1Cl)Nc1ccc([N+](=O)[O-])cc1C(F)(F)F (stereo unspecified)	USP10 block 32
COc1cc(OCC(=O)NC(C)C)cc2c1C(=O)O[C@@H](C)CCCC(=O)CCCCC2	none
O=C(CS(=O)(=O)c1ccc(F)cc1)Nc1ccc(-c2nc3ccccc3s2)c(O)c1	none
CC(C)CC1NC(=O)C2CCCN2C1=O (stereo unspecified)	UCHL1 inh 41
COc1ccc(OC)c(NC(=O)Cn2c(=O)n(CC3CCC(C(=O)NCCc4ccccc4)CC3)c(=O)c3ccccc32)c1 (stereo unspecified)	none
CCn1cc(C(=O)NCc2ccc(F)cc2F)c(=O)c2ccc(C)nc21	none
Cc1cc(C)cc(NC(=O)Nc2ccccc2OCc2cc(=O)n3c(ncn3C(C)C)n2)c1	USP10 block 40
Cc1cccc(O)c1C(=O)OC(C)c1cccc2nc3c(C(=O)O)cc4c(c3nc12)C(C)c1cccc2c1N4c1cccc(C(=O)O)c1N2 (stereo unspecified)	USP10 block 99, UCHL1 inh 95, USP7 block 100

Bioassay records (PubChem BioAssay)
